Screening data deposited in PubChem BioAssay by Broad Institute.
Shh pathway inh = Hedgehog pathway signaling inhibitors, primary screen, luminescence, Shh-LIGHT2 cells, Gli-luciferase; hit rate 2.1% among 22,000; inhibition, % (no concentration beside the values); AID 2313, 2010; Shh-LIGHT2 Gli-luciferase reporter, 30 h;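 active = mean inhibition across valid replicates above about 65%, limit read from the data; inconclusive = mean under the limit, yet half or more replicates past it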;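 also: pathway switched on by Shh-conditioned medium diluted 1 in 25 in low serum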
PD-1 reversal = activators reversing PD-1 mediated T-cell inhibition, primary screen, luminescence, primary human CD4 T cells, PD-L1 beads; 29,000 tested, under 10 active; AID 2316, 2010; CellTiter-Glo 96 h; activation, % (concentration not given with the values); call rule not given here;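 also: 0% = median vehicle wells and 100% = positive control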
NOMO-1 viab = NOMO-1 AML cell viability reduction, primary screen, STK33 inhibitor project, CellTiter-Glo luminescence; NOMO-1 AML viability, 72 h; inhibition, % (test concentration not listed); hit rate 7.5% among 37,000; AID 2330, 2010; in the data active = inhibition above about 80%; inconclusive = no clear call, values can overlap the other calls
Starred values were filed as active, the others as inactive. Most compounds without a hit are left out; they make up all but 7.7% or so of the library.

Screening C[C@@H]1CN([C@H](C)CO)C(=O)Cc2cc(NC(=O)Nc3ccc(F)cc3)ccc2O[C@@H]1CN(C)S(=O)(=O)c1ccc(Cl)cc1 returned Shh pathway inh 26.0, PD-1 reversal -1.8 and NOMO-1 viab 5.9.
`C[C@H](CO)N1C[C@H](C)[C@H](CN(C)C(=O)Nc2ccc(C(F)(F)F)cc2)Oc2ccc(NC(=O)Nc3ccc(F)cc3)cc2C1=O` gave Shh pathway inh -10.5, PD-1 reversal -4.5 and NOMO-1 viab 104.0*.
`Cc1csc2sc(-c3ccnc(SCC(=O)c4ccccc4)n3)c(C)c12` gave Shh pathway inh 70.3*, PD-1 reversal 0.0 and NOMO-1 viab 0.8.
For O=C(COc1ccc2ccccc2c1)Nc1ccccc1-c1nc2ccccc2s1 the results were PD-1 reversal -1.7 and NOMO-1 viab 21.9.
`CCNC(=O)Oc1ccccc1` gave Shh pathway inh -15.6, PD-1 reversal 0.6 and NOMO-1 viab -16.0.
Screening Cc1ccc(S(=O)(=O)N(C)C[C@@H]2Oc3ccc(NC(=O)CCC(F)(F)F)cc3CC(=O)N([C@@H](C)CO)C[C@@H]2C)cc1 returned Shh pathway inh 4.7, PD-1 reversal 0.3 and NOMO-1 viab 133.7*.
Cc1noc(C)c1NC(=O)Nc1ccc2c(c1)CC(=O)N([C@@H](C)CO)C[C@H](C)[C@H](CN(C)Cc1ccc(C(=O)Nc3ccccc3N)cc1)O2 was read as PD-1 reversal 0.5 and NOMO-1 viab 87.6*.
Cc1ccc2nc(-c3ccccn3)cc(C(=O)NCc3ccccn3)c2c1 was read as NOMO-1 viab 19.2.
For C[C@H]1CN([C@@H](C)CO)C(=O)Cc2cc(NC(=O)Nc3ccccc3)ccc2O[C@@H]1CN(C)S(=O)(=O)c1ccc(Cl)cc1 the results were Shh pathway inh -30.4, PD-1 reversal -1.0 and NOMO-1 viab 20.1.
For COc1ccc(C2C(C(=O)Nc3ccccc3)=C(C)Nc3ncnn32)cc1O (configuration not stated) the results were PD-1 reversal 2.7 and NOMO-1 viab -18.3.
`O=C(/C=C/c1ccc(O)cc1)OC[C@H]1O[C@@H](Oc2cc(O)c3c(c2)OC(c2ccc(O)cc2)CC3=O)[C@H](O)[C@@H](OC(=O)/C=C/c2ccc(O)cc2)[C@@H]1O` (some centres not stated) gave Shh pathway inh 37.1, PD-1 reversal -1.3 and NOMO-1 viab 119.8*.
For Cc1nnc(NCc2ccco2)[nH]c1=O the results were NOMO-1 viab 2.6.
`Cc1cc(C)c2oc(-c3ccc(NC(=O)COc4ccc(Br)cc4)cc3O)nc2c1` gave Shh pathway inh -219.0, PD-1 reversal 0.5 and NOMO-1 viab 13.0.
Screening C[C@@H]1CN([C@H](C)CO)C(=O)c2cccc(NC(=O)C3CC3)c2O[C@H]1CN(C)S(=O)(=O)c1cccs1 returned Shh pathway inh -16.3, PD-1 reversal 2.6 and NOMO-1 viab -13.5.
For O=C(Nc1sc2c(c1C(=O)NCc1ccco1)CCCC2)c1ccccc1[N+](=O)[O-] the results were PD-1 reversal 0.0 and NOMO-1 viab 29.9.
For Cc1noc(NS(=O)(=O)c2ccc(NC(=O)C3COc4ccccc4O3)cc2)c1C (configuration not stated) the results were NOMO-1 viab -22.2.
For CC(NS(=O)(=O)c1ccc(Br)cc1)C(=O)Nc1ccc(Cl)cc1Cl (configuration not stated) the results were PD-1 reversal -1.6 and NOMO-1 viab 7.6.
Screening O=C(Nc1ccccc1C(=O)NCCOc1ccccc1)c1ccc(Cl)cc1 returned PD-1 reversal -2.4 and NOMO-1 viab 20.9.
C[C@@H]1CN([C@@H](C)CO)C(=O)c2cc(NC(=O)Nc3ccc(F)cc3)ccc2O[C@H]1CN(C)C(=O)Nc1ccc(F)cc1 was read as Shh pathway inh -1.0, PD-1 reversal -1.1 and NOMO-1 viab -18.8.
`O=C1CCC(c2ccccc2)C(=O)C1C(=O)c1ccc(Cl)cc1Cl` (configuration not stated) gave Shh pathway inh -1.5, PD-1 reversal -0.6 and NOMO-1 viab 29.0.
Cc1ccc2c(C)c(C(=O)Nc3sc4c(c3C(=O)NCC3CCCO3)CCCC4)oc2c1 (configuration not stated) was read as NOMO-1 viab 114.4*.
NC(=O)CSc1nnc(-c2ccncc2)n1-c1cccc(C(F)(F)F)c1 was read as PD-1 reversal 0.3 and NOMO-1 viab 26.0.
N#C/C(=C\c1ccc(O)c(O)c1)C(=O)Nc1ccccc1 was read as Shh pathway inh 1.1, PD-1 reversal -3.9 and NOMO-1 viab inconclusive.
Cn1c(SCC(=O)Nc2ccc(Cl)cc2Cl)nc2ccccc2c1=O was read as PD-1 reversal -4.2 and NOMO-1 viab 28.7.
For Cc1cc(C)c2c(=O)[nH]c(SCC(=O)NCc3ccccc3)nc2n1 the results were PD-1 reversal 0.6 and NOMO-1 viab 17.1.
For CC(C)=CCc1c(O)cc(O)c2c1OC(c1ccc(O)c(O)c1)CC2=O (configuration not stated) the results were Shh pathway inh 33.3.
CCOc1ccc2c(c1)-c1c(ssc1=S)C(C)(C)N2C was read as Shh pathway inh 0.7, PD-1 reversal -1.7 and NOMO-1 viab 86.3*.
For C[C@@H]1CN([C@@H](C)CO)C(=O)Cc2cc(NC(=O)Nc3ccc(C(F)(F)F)cc3)ccc2O[C@@H]1CN(C)Cc1ccc2c(c1)OCO2 the results were Shh pathway inh 13.8 and NOMO-1 viab 122.4*.
Screening COc1ccc(NC(=O)Nc2ccc3c(c2)C(=O)N([C@@H](C)CO)C[C@@H](C)[C@@H](CN(C)Cc2ccc4c(c2)OCO4)O3)cc1 returned NOMO-1 viab 9.1.
For C[C@@H]1CN([C@H](C)CO)C(=O)Cc2cc(NC(=O)C3CCCCC3)ccc2O[C@@H]1CN(C)Cc1ccc(Cl)c(Cl)c1 the results were Shh pathway inh 33.4, PD-1 reversal -5.8 and NOMO-1 viab 114.2*.
For CC(C)NC(=O)Nc1ccc2c(c1)CC(=O)N([C@@H](C)CO)C[C@H](C)[C@@H](CN(C)Cc1ccc(C(=O)Nc3ccccc3N)cc1)O2 the results were PD-1 reversal -1.4 and NOMO-1 viab 24.2.
`COC(=O)COc1cccc(NC(=O)c2ccccc2)c1` gave PD-1 reversal -1.6 and NOMO-1 viab 121.7*.
Screening C[C@H](CO)N1C[C@H](C)[C@@H](CN(C)CC2CCCCC2)Oc2c(NC(=O)c3nc4ccccc4s3)cccc2C1=O returned Shh pathway inh -3.6, PD-1 reversal -6.6 and NOMO-1 viab 108.0*.
Screening CC(Oc1ccc(F)cc1)C(=O)Nc1sc2c(c1C(N)=O)CCCC2 (configuration not stated) returned PD-1 reversal -8.7 and NOMO-1 viab 89.3*.
CC(C)(C)NC(=O)Cn1cc(C(=O)c2ccco2)c2ccccc21 was read as PD-1 reversal -2.5 and NOMO-1 viab 26.2.
Screening Cc1ccc(NC(=O)CNC(=O)c2ccc([N+](=O)[O-])cc2)cc1 returned NOMO-1 viab 0.3.
For CCOC(=O)c1nc2ccccc2c(=O)n1/N=C/c1cc(Cl)cc(Cl)c1O the results were Shh pathway inh -12.0, PD-1 reversal 0.4 and NOMO-1 viab 101.4*.
Cc1ccc(-c2csc3nnc(SCC(=O)c4ccc5c(c4)OCCO5)n23)cc1C was read as NOMO-1 viab 55.2.
For C[C@@H]1CN([C@@H](C)CO)C(=O)c2cccc(NC(=O)C3CCCCC3)c2O[C@@H]1CN(C)Cc1ccc(-c2ccccc2)cc1 the results were Shh pathway inh 5.9 and NOMO-1 viab 76.5.
`C[C@H]1CN([C@@H](C)CO)C(=O)c2cccc(NC(=O)CCCCCC(=O)Nc3ccccc3N)c2O[C@@H]1CN(C)Cc1ccncc1` gave PD-1 reversal 1.4 and NOMO-1 viab 13.1.
Screening NC(=O)CSc1nc2ccccc2[nH]1 returned NOMO-1 viab 16.0.
Screening C[C@H](CO)N1C[C@H](C)[C@H](CN(C)Cc2ccc(-c3ccccc3)cc2)Oc2c(NC(=O)C3CCCCC3)cccc2C1=O returned Shh pathway inh -0.1, PD-1 reversal -2.2 and NOMO-1 viab 119.3*.
